In PubChem BioAssay (NCATS) one finds activation and Potency data, which are given here for 40 compounds.

Each structure is given as a SMILES string. Inconclusive results are not listed. Calls of active or inactive are those of the source. The call rests on the fitted dose curve; in most records, active means well fitted activation curve with a large enough effect; inconclusive means small, poorly fitted or top-dose-only effect; inactive means no such curve, though single readings can be large or run the other way.
Potency means the concentration at half of the fitted maximal effect.

Sequence of Cellular tumor antigen p53 (Homo sapiens) (P04637 whole entry, looked up): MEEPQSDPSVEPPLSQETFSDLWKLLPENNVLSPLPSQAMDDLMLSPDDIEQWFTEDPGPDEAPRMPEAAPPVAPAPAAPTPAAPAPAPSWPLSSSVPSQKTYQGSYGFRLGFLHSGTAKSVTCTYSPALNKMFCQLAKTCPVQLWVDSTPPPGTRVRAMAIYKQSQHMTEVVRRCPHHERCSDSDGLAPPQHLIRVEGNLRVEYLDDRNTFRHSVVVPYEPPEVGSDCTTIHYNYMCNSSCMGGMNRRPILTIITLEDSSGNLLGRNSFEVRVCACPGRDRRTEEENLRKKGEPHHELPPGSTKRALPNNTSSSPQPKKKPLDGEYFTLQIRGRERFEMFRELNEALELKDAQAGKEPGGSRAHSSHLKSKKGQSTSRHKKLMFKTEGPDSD

The test has as its target Cellular tumor antigen p53 (Homo sapiens) (UniProt P04637). The experiment in a line: Primary qHTS for small molecule compounds that upregulate eGFP-tagged delta133p53alpha (in N-terminal) cells. (AID 2060322). Further: nearly all actives have a fitted effect of over 75% in size.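 On activation: cells pre-induced with doxycycline then dosed without doxycycline; series mostly up to about 56 µM; 0% = DMSO vehicle and 100% = reference activator.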 Conditions: NCI-H358 eGFP-delta133p53alpha fluorescence, 24 h; activation: stronger effect = higher value. The procedure, abridged: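 NCI-H358 cells pre-induced 24 h with 10 ng/ml doxycycline for eGFP-delta133p53alpha, plated dox-free and exposed 24 h at 37C to titrated compounds. Fixed, Hoechst-stained; gated GFP peak intensity by laser scanning cytometry, normalized to DMSO (0%) and 57.5 uM 5-azacytidine (100%).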
In general terms: qHTS replaces the single test concentration by a dilution series.
Regarding `Cc1cccc(C)c1NC(=O)c1cc(S(N)(=O)=O)c(Cl)cc1O`, the activation was -9.21% (inactive).
Take `CN[C@@H]1[C@@H](O)[C@@H](O[C@@H]2[C@@H](O)[C@H](O[C@H]3O[C@H](CN)[C@@H](O)[C@H](O)[C@@H]3O)[C@@H](N)C[C@@H]2NC(=O)[C@@H](O)CN)OC[C@]1(C)O`: the activation was -2.48% (inactive).
Take `Cc1oc(-c2ccccc2)nc1CCC(=O)c1ccc(CC2SC(=O)NC2=O)cc1` (stereo not given): the activation was -3.95% (inactive).
Still for that read-out and setting: for `CCNC(=O)Nc1ccc(-c2nc3c(c(N4CCOC[C@H]4C)n2)CCN(C2COC2)C3)cc1` the value was 5.73% (inactive); for `COC(=O)c1ccccc1C(=O)c1ccc(OCCN2CCCCC2)cc1`, -14.1% (inactive).
Turning to `COc1cc(N)c(Cl)cc1C(=O)NC1CCN(Cc2ccccc2)CC1`, the activation is 17.6% (inactive).
For the compound `Cc1nc(N)nc(N)c1-c1ccc(Cl)c(Cl)c1`, the activation is 2.82% (inactive).
As for `NC(CSCC(=O)O)C(=O)O` (stereo not given), the activation was -5.08% (inactive).
Still for that read-out and setting: for `O=C(OCCN1CCOCC1)c1cccnc1Nc1cccc(C(F)(F)F)c1` the value was -7.34% (inactive).
Still for that read-out and setting: for `FC(F)(F)C(Cl)Br` (stereo not given) the value was 8.37% (inactive); for `O=C(NC1CCN(CCc2c[nH]c3ccccc23)CC1)c1ccccc1`, 2.51% (inactive); for `CN1[C@@H]2CC[C@H]1CC(OC(=O)C(O)c1ccccc1)C2` (stereo not given in full), 5.08% (inactive).
Regarding `N#CSCC(=O)O`, the activation is 1.69% (inactive).
Consider `NCC(=O)CCC(=O)O`, for which the activation was -14.1% (inactive).
Take `CCOC(=O)Nc1ccc2c(c1)N(C(=O)CCN1CCOCC1)c1ccccc1S2`: the activation was 4.18% (inactive).
Turning to `CCOC(=O)[C@H](CCc1ccccc1)N[C@@H](C)C(=O)N1Cc2cc(OC)c(OC)cc2C[C@H]1C(=O)O`, the activation is -5.86% (inactive).
On the same count and under the same terms, next, `CS(=O)(=O)c1ccc(-c2cn3ccccc3n2)cc1`: -26.8% (inactive); `C#C[C@]1(O)CC[C@H]2[C@@H]3CCC4=Cc5oncc5C[C@]4(C)[C@H]3CC[C@@]21C`: -14.2% (inactive); `CN=C(N)NC(=O)Nc1c(C)cccc1C`: 5.86% (inactive).
As to `CC1(COc2ccc(CC3SC(=O)NC3=O)cc2)CCCCC1` (stereo not given), the activation is -3.95% (inactive).
With `Nc1ncnc2c1ncn2[C@@H]1O[C@H](COP(=O)(O)O)[C@@H](O)[C@H]1O`, the activation is 5.08% (inactive).
Turning to `O=C(O)C1(C(=O)O)CCC1.[NH2-].[NH2-].[Pt+2]`, the activation was 0.565% (inactive).
As to `CC1(C)SCCN(S(=O)(=O)c2ccc(OCC#CCO)cc2)[C@@H]1C(=O)NO`, the activation is 9.74% (inactive).
As for `CN1C(=O)CC(C)(c2ccccc2)C1=O` (stereo not given), the activation is 23.4% (inactive).
Take `CCC(=O)NC[C@H](Cc1ccc(OCCc2nc(-c3ccccc3)oc2C)cc1)NC(C)=CC(=O)c1ccc(C(F)(F)F)cc1`: the activation is 17.2% (inactive).
In the case of `CN(C)c1ccc(C(=O)NCCCCCC(=O)NO)cc1`, the activation was 10.1% (inactive).
Regarding `COc1ccc(-c2cc(=S)ss2)cc1`, the activation is -4.18% (inactive).
Same read-out and setting: for `CCCCCC(=O)O[C@]1(C(C)=O)CC[C@H]2[C@@H]3CCC4=CC(=O)CC[C@]4(C)[C@H]3CC[C@@]21C` the value was 23.2% (inactive).
Consider `Cc1cc(O)c2ccccc2c1O`, for which the Potency was 34.7 µM (active).
As to `OC[C@H]1O[C@@H](n2cnc3c2NC=NC[C@@H]3O)C[C@H]1O`, the activation is -21% (inactive).
In the case of `COC(=O)c1c(Cl)c(Cl)c(C(=O)OC)c(Cl)c1Cl`, the activation is -11.7% (inactive).
`Cc1cc(=O)[nH]c(=S)[nH]1`: the activation was 19.2% (inactive).
Consider `Nc1cccc(-c2csc(NC(=O)CCCCCCC(=O)NO)n2)c1`, for which the activation was 139% (inactive).
On to `O=C(CCCl)NCc1ccccc1`, for which the activation is -0.565% (inactive).
Same read-out and setting: for `CCOc1ccccc1OCC1CNCCO1` (stereo not given) the value was -17.6% (inactive).
Regarding `C[C@@H]1[C@H](O)[C@@H](C)C=CC=CC=CC=CC=CC=CC=C[C@H](O[C@@H]2O[C@H](C)[C@H](O)[C@H](N)[C@@H]2O)C[C@@H]2O[C@](O)(C[C@@H](O)C[C@@H](O)[C@H](O)CC[C@@H](O)C[C@@H](O)CC(=O)O[C@H]1C)C[C@H](O)[C@@H]2C(=O)O`, the activation was -1.15% (inactive).
With `O=c1cc[nH]c(=O)[nH]1`, the activation is -12.6% (inactive).
Still for that read-out and setting: next, `CC(C)OP(=O)(CP(=O)(OC(C)C)OC(C)C)OC(C)C`: -4.18% (inactive).
`CN(C)CCOc1ccc(-c2nc(-c3ccc4c(c3)CCC4=NO)c(-c3ccncc3)[nH]2)cc1`: the activation is -18.7% (inactive).
Still for that read-out and setting: for `CC(O)COc1ccccc1` (stereo not given) the value was -13% (inactive).
